Experimental data: PubChem BioAssay (NCATS)
Where “and” joins values, the source holds several entries; their conditions need not be identical. Equal entries are not always repeated. Inconclusive results are not listed. A call without a number means that no potency is given here. Calls of active or inactive are those of the source. Unless noted, the call rests on the fitted dose curve; in most records, active means well fitted curve in the direction sought with a large enough effect; inconclusive means small, poorly fitted or top-dose-only effect, or another doubt; inactive means no such curve, though single readings can be large; an effect the other way counts as inactive or inconclusive.

Experiments:
[1] = Cell Viability - SK-N-SH (AID 435; calls by dose curve;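 further: potency means the concentration at half of the fitted maximal effect; compound exposure lasted 40 h at 37 °C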); settings: SK-N-SH neuroblastoma cell viability qHTS
Summary of the method: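 SK-N-SH human neuroblastoma cells (1500/well) were exposed to compounds in complete medium for 40 h at 37 °C, and intracellular ATP was then measured by CellTiter-Glo luminescence. AC50 was taken from Hill fits, normalized to DMSO and 100 uM tamoxifen.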

[2] = Cellular Toxicity (caspase-3) HUV-EC-C (AID 656); settings: HUV-EC-C cells, caspase-3 activation (apoptosis), vehicle = 0, 100 µM tamoxifen = 100%; series mostly up to 92.2 µM
Summary of the method: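 HUV-EC-C endothelial cells, 1000/well, were pre-incubated 5 hr at 37°C, then exposed to compounds for 16 hr at 37°C. Caspase-Glo 3/7 luminescence was read after 20 min at room temperature. AC50 came from Hill fits, normalized to DMSO and 100 uM tamoxifen.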

[3] = Cellular Toxicity (caspase-3) H-4-II-E (AID 663); settings: H-4-II-E rat hepatoma; Potency: caspase-3 activation; series mostly up to 92.2 µM;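 further: cells exposed to compound for 16 hr before readout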
Summary of the method: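 Caspase 3/7 activation measured in H-4-II-E cells in complete culture medium after 16 hr treatment at 37 °C, using luciferase-coupled substrate readout; AC50 values come from Hill-equation fits of normalized concentration-response data.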

[4] = MultiTox-Fluor Cytotoxicity Assay - LYMP1-002 - Dead Cells (AID 960); settings: LYMP1-002 lymphoblastoid cells, dead-cell protease fluorescence; series mostly up to 46.1 µM; further: nearly all actives have a fitted effect of over 60% in size
Summary of the method: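 Dead-cell fluorescence (Ex/Em 485/520) after 16 h compound exposure at 37 C of LYMP1-002 lymphoblastoid cells in complete medium; AC50 by Hill equation, with data scaled between DMSO and 15 uM tetraoctylammonium bromide.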

[5] = Cell Viability - LYMP2-004 (AID 966); settings: LYMP2-004 lymphoblastoid cell viability, qHTS; series mostly up to 92.2 µM; further: nearly all actives have a fitted effect of over 65% in size; further: potency means the concentration at half of the fitted maximal effect
Summary of the method: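 AC50 values come from Hill modelling of concentration-dependent loss of intracellular ATP, measured by CellTiter-Glo luminescence. Human LYMP2-004 lymphoblastoid cells (2500/well) were exposed to compound for 24 h at 37 C.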

[6] = Cell Viability - LYMP2-005 (AID 967); settings: LYMP2-005 lymphoblastoid cell viability; series mostly up to 92.2 µM
Summary of the method: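 CellTiter-Glo luminescence (cellular ATP) read-out; LYMP2-005 lymphoblastoid cells, 2500/well, 5 h pre-incubation, then 24 h compound exposure at 37 C in complete medium. Tetraoctylammonium bromide positive control; AC50 by standard Hill fit.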

[7] = Cell Viability - LYMP2-013 (AID 970); settings: LYMP2-013 lymphoblastoid cells viability; series mostly up to 92.2 µM; further: nearly all actives have a fitted effect of over 55% in size; further: potency means the concentration at half of the fitted maximal effect
Summary of the method: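 qHTS cytotoxicity: ATP-dependent luminescence (CellTiter-Glo, 30 min room temperature) read after 24 h compound exposure at 37 C of 2500 LYMP2-013 lymphoblastoid cells per well. Concentration-response fitted with Hill equation to give AC50.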

[8] = Cell Viability - LYMP2-025 (AID 976); settings: LYMP2-025 lymphoblastoid cell viability; series mostly up to 92.2 µM
Summary of the method: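 Cytotoxicity read as loss of intracellular ATP (luciferase luminescence) after 24 h compound treatment at 37 C. Uses LYMP2-025 lymphoblastoid cells in 1536-well format; Hill-equation modelling gives AC50; tetraoctylammonium bromide as positive control.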

[9] = Cell Viability - LYMP2-007 (AID 979); settings: LYMP2-007 lymphoblastoid cell viability; series mostly up to 92.2 µM;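 further: cells exposed to compound for 24 h before reading; nearly all actives have a fitted effect of over 60% in size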; further: potency means the concentration at half of the fitted maximal effect
Summary of the method: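 AC50 values come from Hill-equation fits of luminescent intracellular ATP (CellTiter-Glo, 30 min, room temperature) following 24 h compound exposure at 37 C. Cells: LYMP2-007 lymphoblastoid line, 2500 per well, in complete culture medium.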

[10] = Cell Viability - LYMP2-014 (AID 983); settings: LYMP2-014 lymphoblastoid cells, viability qHTS; series mostly up to 92.2 µM; further: nearly all actives have a fitted effect of over 50% in size
Summary of the method: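 Intracellular ATP loss, read by luciferase luminescence, measures acute cytotoxicity after 24 h compound exposure of lymphoblastoid LYMP2-014 cells (2500/well, 37 C). Concentration-response data fitted to the Hill equation for AC50.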

[11] = Cell Viability - LYMP2-018 (AID 985); settings: LYMP2-018 lymphoblastoid cells, viability (qHTS); series mostly up to 92.2 µM; further: nearly all actives have a fitted effect of over 50% in size; further: potency means the concentration at half of the fitted maximal effect
Summary of the method: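 Viability read as CellTiter-Glo luminescence (cellular ATP) after 24 hr compound exposure at 37 C of 2500 LYMP2-018 lymphoblastoid cells/well, pre-plated 5 hr. Hill-equation modelling gave AC50.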

[12] = Cell Viability - LYMP2-022 (AID 987); settings: LYMP2-022 lymphoblastoid cell viability; series mostly up to 92.2 µM; further: nearly all actives have a fitted effect of over 55% in size; further: potency means the concentration at half of the fitted maximal effect
Summary of the method: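 Cytotoxicity read as decreased cellular ATP (CellTiter-Glo luminescence, 30 min room temperature) after 24 hours compound exposure of 2500 lymphoblastoid LYMP2-022 cells/well at 37 C. Concentration-response data fitted with standard Hill equation for AC50.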

[13] = Cell Viability - LYMP2-024 (AID 988); settings: LYMP2-024 lymphoblastoid cell viability; series mostly up to 92.2 µM; further: nearly all actives have a fitted effect of over 60% in size; further: potency means the concentration at half of the fitted maximal effect
Summary of the method: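 Cytotoxicity was taken as a decrease in ATP (CellTiter-Glo luminescence) after 24 hr compound exposure at 37 C of LYMP2-024 lymphoblastoid cells, 2500 cells/well. Concentration-response data were fitted to the Hill equation to give AC50.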

[14] = molecular target: Thyroid hormone receptor beta (Homo sapiens) (UniProt P10828); assay: qHTS assay for small molecule agonists of thyroid hormone receptor beta signaling (AID 588545; calls by dose curve); settings: TR-UAS-bla GripTite HEK 293, beta-lactamase ratio, agonist mode, 18 h; series mostly up to 76.7 µM
Sequence of Thyroid hormone receptor beta (Homo sapiens) (P10828 whole entry, looked up): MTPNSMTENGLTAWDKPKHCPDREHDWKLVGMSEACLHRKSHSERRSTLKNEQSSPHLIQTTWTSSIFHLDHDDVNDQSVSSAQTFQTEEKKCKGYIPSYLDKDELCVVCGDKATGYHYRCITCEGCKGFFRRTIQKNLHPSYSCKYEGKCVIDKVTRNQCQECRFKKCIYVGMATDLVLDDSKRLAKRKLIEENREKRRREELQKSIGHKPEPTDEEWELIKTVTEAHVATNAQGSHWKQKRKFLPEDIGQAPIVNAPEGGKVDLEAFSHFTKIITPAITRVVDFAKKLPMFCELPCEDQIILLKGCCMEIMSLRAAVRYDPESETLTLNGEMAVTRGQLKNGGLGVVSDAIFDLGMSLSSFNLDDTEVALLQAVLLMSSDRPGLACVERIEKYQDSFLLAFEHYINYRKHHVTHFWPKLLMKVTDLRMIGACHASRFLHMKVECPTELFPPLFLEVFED
Summary of the method: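 Agonist activity was read as beta-lactamase CCF4 fluorescence (405 ex, 460/530 em), scaled between DMSO (0%) and 10 nM T3 (100%), then Hill-fitted for EC50 and efficacy. HEK 293 TR-UAS-bla cells in 2% charcoal/dextran FBS medium were exposed 18 h at 37 C.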

[15] = qHTS assay for small molecule antagonists of retinoid X receptor alpha signaling (AID 588546); settings: HEK293T RXRa-UAS-bla, beta-lactamase ratio, antagonist mode; measured here: W530 green channel, cytotoxicity proxy;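 further: cells stimulated with 9-cis-retinoic acid as agonist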
Summary of the method: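 Beta-lactamase reporter inhibition, read as CCF4 fluorescence ratio (ex 405, em 460/530 nm) after 2 h at RT. HEK293T UAS-bla cells, 2500/well, were stimulated with 9-cis-RA at 500 or 100 nM final alongside test compound for 18 h at 37 C.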

[16] = molecular target: Thyroid hormone receptor beta (Homo sapiens) (UniProt P10828); assay: qHTS assay for small molecule antagonists of thyroid hormone receptor beta signaling (AID 588547; active means well fitted inhibition curve with a large enough effect in the signal ratio, with a control signal flat, not every such curve was filed as active; the % refers to the signal ratio;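 further: cells stimulated with 0.4 nM T3 agonist during compound exposure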); settings: TR-UAS-bla HEK293, beta-lactamase ratio, antagonist mode, 18 h
Summary of the method: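 TR-UAS-bla GripTite HEK293 cells in 2% charcoal/dextran FBS medium were preincubated 4 h at 37 C, given compound (0.59 nM to 92 uM) plus 0.4 nM T3 (final) for 18 h, then CCF4 for 2 h at RT; Hill fit gave IC50.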

[17] = molecular target: Tumor necrosis factor (Homo sapiens) (UniProt P01375); assay: qHTS assay to identify small molecules that stimulate Tumor Necrosis Factor-alpha (TNF-alpha) secretion (AID 651757; active means well fitted curve in the direction sought with a large enough effect in the signal ratio; the % refers to the signal ratio); settings: Human cells, HTRF 665/615 ratio; series mostly up to 92.2 µM
Sequence of Tumor necrosis factor (Homo sapiens) (P01375 whole entry, looked up): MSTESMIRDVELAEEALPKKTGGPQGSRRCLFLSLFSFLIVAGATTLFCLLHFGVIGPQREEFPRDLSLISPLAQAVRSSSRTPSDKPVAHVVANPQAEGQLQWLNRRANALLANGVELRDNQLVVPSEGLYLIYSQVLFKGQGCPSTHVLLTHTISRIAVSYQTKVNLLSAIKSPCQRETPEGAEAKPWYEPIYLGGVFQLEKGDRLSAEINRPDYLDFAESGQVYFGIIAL
Summary of the method: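 Secreted TNF-alpha quantified by TR-FRET sandwich of two labeled anti-TNF-alpha antibodies, incubated 3 hr at room temperature. Preceded by 17 hr, 37 C compound treatment of THP-1 cells at 3000 cells/well.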

[18] = qHTS assay for cell viability of HEK293 cells (AID 743288); settings: ATP luminescence (CellTiter-Glo), 18 h, stronger effect = lower value; further: nearly all actives have a fitted effect of over 50% in size
Summary of the method: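 After 18 h compound exposure at 37 C, parental HEK293 cells (2,000/well) are lysed with CellTiter-Glo and luminescence is read following 30 min at room temperature.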

[19] = molecular target: Nuclear receptor subfamily 1 group I member 2 (Rattus norvegicus) (UniProt Q9R1A7); assay: qHTS assay for small molecule activators of the rat pregnane X receptor (rPXR) signaling pathway (AID 651751; call rule not given here); settings: rPXR reporter cells, luciferase (One-Glo), 24 h
Sequence of Nuclear receptor subfamily 1 group I member 2 (Rattus norvegicus) (Q9R1A7 whole entry, looked up): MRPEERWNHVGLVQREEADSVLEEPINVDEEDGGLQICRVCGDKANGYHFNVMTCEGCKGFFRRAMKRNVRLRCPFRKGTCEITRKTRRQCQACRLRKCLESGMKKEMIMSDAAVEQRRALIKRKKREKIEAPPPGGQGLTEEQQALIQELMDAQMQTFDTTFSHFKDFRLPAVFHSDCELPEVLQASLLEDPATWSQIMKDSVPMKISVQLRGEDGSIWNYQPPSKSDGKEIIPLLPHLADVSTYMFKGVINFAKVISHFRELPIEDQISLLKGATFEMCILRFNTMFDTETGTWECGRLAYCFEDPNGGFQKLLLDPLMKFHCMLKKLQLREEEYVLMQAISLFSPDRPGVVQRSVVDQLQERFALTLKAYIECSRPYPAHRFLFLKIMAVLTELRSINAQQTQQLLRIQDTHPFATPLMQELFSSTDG

[20] = qHTS assay for small molecule agonists of retinoid X receptor alpha signaling (AID 588544); settings: HEK293T RXRa-UAS-bla, beta-lactamase reporter, 18 h; 530 nm emission

| Structure (SMILES) | Potency [1] | outcome [2] | Potency [3] | Potency [4] | Potency [5] | Potency [6] | Potency [7] | Potency [8] | Potency [9] | Potency [10] | Potency [11] | Potency [12] | Potency [13] | Potency [14] | max response [15] | activity change % (negative = inhibition) [16] | outcome [17] | max response [18] | max response [19] | max response [20] |
| --- | --- | --- | --- | --- | --- | --- | --- | --- | --- | --- | --- | --- | --- | --- | --- | --- | --- | --- | --- | --- |
| NNC(N)=S | > 92 µM (inactive) | inactive | inactive | inactive | inactive | inactive | inactive | inactive | inactive | inactive | inactive | inactive | inactive | inactive | 6.4% | 4.76% (inactive) | inactive | 1.66% (inactive) | 0.379% (inactive) | – |
| ClC(Cl)C(Cl)Cl | > 92 µM (inactive) | inactive | inactive | inactive | inactive | inactive | inactive | inactive | inactive | inactive | inactive | inactive | inactive | inactive | -2.39% | 0.5% (inactive) | inactive | -11.3% (inactive) | 3.27% (inactive) | -4.19% |
| OC[P+](CO)(CO)CO | > 92 µM (inactive) | inactive | inactive | inactive | 20 µM (active) | – | 31.6 µM (active) | – | 15.8 µM (active) | – | 7.94 µM (active) | 12.6 µM (active) | 7.94 µM (active) | inactive | 5.58% and 5.35% | -18.1% (inactive) and -15.5% (inactive) | inactive | -13.3% (inactive) | -2.2% (inactive) and -0.448% (inactive) | – |
| C1CC2OC2CC1C1CO1 (centres undefined) | > 92 µM (inactive) | inactive | inactive | inactive | inactive | inactive | inactive | inactive | inactive | inactive | inactive | inactive | inactive | inactive | -7.13% and -27.8% | 7.88% (inactive) | inactive | -9.23% (inactive) and -6.84% (inactive) | -1.19% (inactive) and -4.43% (inactive) | -2.62% |
| CCNCC | > 92 µM (inactive) | inactive | inactive | inactive | inactive | inactive | inactive | inactive | inactive | inactive | inactive | inactive | inactive | inactive | – | 15.3% (inactive) | inactive | 7.41% (inactive) | 0.38% (inactive) | -7.47% |
| c1ccc(C2CO2)cc1 (centres undefined) | > 92 µM (inactive) | inactive | inactive | inactive | – | inactive | inactive | inactive | inactive | inactive | inactive | inactive | inactive | – | -9.84% | – | inactive | – | -1.42% (inactive) | -3.27% |
| Cc1ccc(N)cc1C | > 92 µM (inactive) | inactive | inactive | inactive | inactive | inactive | inactive | inactive | inactive | inactive | inactive | inactive | inactive | inactive | -3.11% | 9.98% (inactive) | inactive | 0.786% (inactive) | – | -0.563% |
